Measurements taken from PubChem BioAssay (NCATS).
Records with an inconclusive call do not appear. The source made the active and inactive calls. Unless noted, calls come from the whole dose curve; as a rule, active = well fitted curve in the direction sought with a large enough effect; inconclusive = small, poorly fitted or top-dose-only effect, or another doubt; inactive = no such curve, though single readings can be large; an effect the other way counts as inactive or inconclusive.

How the values were obtained:
[1] = qHTS assay for cell viability of the p53RE-bla HCT-116 cell line (AID 743292); settings: p53RE-bla HCT-116 viability, ATP luminescence, 16 h; series mostly up to 95 µM; note: % is set by controls: 0 for no effect and ±100 for the full control effect; nearly all actives have a fitted effect of over 55% in size
In short: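 Readout: CellTiter-Glo luminescence after 30 min RT. Treatment: compounds in DMSO, 16 h, 37 C. Cells: CellSensor p53RE-bla HCT-116, 4,000/well, preincubated 5 h.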

[2] = qHTS assay for measurement of the activity of small molecule inhibitors on Zika virus induced Caspase-3 activity in human iPSC derived neural progenitor cells (hNPCs) (AID 1224857); settings: hNPCs ZIKV-induced caspase-3/7, Caspase-Glo luminescence, 6 h; series mostly up to 45.7 µM; note: % of control where 0% means no effect; nearly all actives have a fitted effect of over 65% in size
In short: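 Percent inhibition of virus-induced caspase-3/7 luminescence (Caspase-Glo), scaled between uninfected cells and Zika-infected cells. hNPCs received compound 1 hr before ZIKV at 2 FFU/cell, with 6 hours infection at 37 C.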

[3] = qHTS assay for measurement of the activity of small molecule inhibitors on Zika virus induced Caspase-3 activity in human astrocytoma cells (AID 1224859); settings: SNB-19 ZIKV-induced caspase-3/7, luminescence, 6 h; series mostly up to 45.7 µM;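 note: plate controls were ZIKV-infected untreated cells for no effect and uninfected cells for full effect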
In short: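 Luminescent caspase-3/7 read-out (30 min reagent, room temperature) in human SNB-19 cells infected 6 h with ZIKV (2 FFU/cell) after 1 h compound pre-incubation; Data were normalised to uninfected and infected wells.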

[4] = qHTS assay to identify small molecule inhibitors of chordoma cells - UCH-1 (AID 1259355); settings: UCH-1 chordoma viability, CellTiter-Glo, 48 h, combination, with auranofin plus four topoisomerase inhibitors; series mostly up to 46.1 µM; note: % is set by controls: 0 for no effect and ±100 for the full control effect; nearly all actives have a fitted effect of over 55% in size
In short: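 Screening used approved and investigational drugs in 15-point titration against 800 seeded cells per well. A fixed combination of auranofin with camptothecin, doxorubicin, rubitecan and topotecan followed compound addition, and growth was scored by CellTiter-Glo after 48hr.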

[5] = qHTS assay to identify small molecule inhibitors of chordoma cells - UCH-2 (AID 1259356); settings: UCH-2 chordoma viability, CellTiter-Glo ATP luminescence, 48 h; series mostly up to 46.1 µM; note: % is set by controls: 0 for no effect and ±100 for the full control effect
[6] = P-glycoprotein substrates identified in KB-8-5-11 adenocarcinoma cell line, qHTS therapeutic library screen (AID 1346987); settings: KB-8-5-11 (P-gp overexpressing) viability, CellTiter-Glo, 72 h; series mostly up to 44.5 µM; note: nearly all actives have a fitted effect of over 65% in size
In short: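 In this qHTS, P-gp-rich KB-8-5-11 cells received library compounds across a concentration range. Viability was quantified by luminescence after 72 h at 37 degree C.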

[7] = Natriuretic polypeptide receptor (hNpr1) antagonism - Pilot counterscreen GloSensor control cell line (AID 1347045; calls by dose curve; note: % is set by controls: 0 for no effect and ±100 for the full control effect); settings: HEK293 cGMP GloSensor cells, SNP-stimulated luminescence, 20 min; series mostly up to 38.3 µM
In short: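 HEK293 cGMP-sensor cells; 2% GloSensor reagent 2 h RT; LOPAC compounds in 1:5 titrations 30-50 min; 50 uM SNP 20 min; luminescence pre-read and post-read.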

CCCCC(CC)COC(=O)c1ccccc1O (stereo not drawn)
inactive: Potency [1] | outcome [2] | outcome [3] | Potency [4] | outcome [5] | Potency [6]

C[C@](N)(Cc1ccc(O)cc1)C(=O)O
inactive: outcome [2] | outcome [3] | Potency [4] | outcome [5] | outcome [7]

N[C@H]1C(O)O[C@H](CO)[C@@H](O)[C@@H]1O (stereo partly drawn)
inactive: outcome [2] | outcome [3] | Potency [4] | outcome [5] | Potency [6]

CCOC(=O)c1ccc(O)cc1
inactive: Potency [1] | outcome [2] | outcome [3] | Potency [4] | outcome [5] | Potency [6]

OCCN1CCN(CCCN2c3ccccc3Sc3ccc(Cl)cc32)CC1
inactive: outcome [2] | outcome [3] | outcome [5]

CCCCCCCCCCCCOS(=O)(=O)O
inactive: Potency [1] | outcome [2] | outcome [3] | Potency [4] | outcome [5] | Potency [6]

Oc1cccc(O)c1
inactive: Potency [1] | outcome [2] | outcome [3] | Potency [4] | outcome [5] | Potency [6]

Cc1cc2nc3c(=O)[nH]c(=O)nc-3n(C[C@H](O)[C@H](O)[C@H](O)CO)c2cc1C
inactive: Potency [1] | outcome [2] | outcome [3] | Potency [4] | outcome [5] | Potency [6]

O=C1c2c(O)cccc2Cc2cccc(O)c21
inactive: Potency [1] | outcome [2] | outcome [3] | Potency [4] | outcome [5] | Potency [6]

NCCNCCNCCNCCN
inactive: Potency [1] | activity change, negative = inhibition [2] -1.07% [at 9.06 µM] | activity change, negative = inhibition [3] 14.1% [at 9.06 µM] | Potency [4] | outcome [5] | Potency [6]

Cc1cc(N)c2ccccc2[n+]1CCCCCCCCCC[n+]1c(C)cc(N)c2ccccc21
inactive: outcome [2] | outcome [3] | Potency [4] | outcome [5] | Potency [6] | outcome [7]

CCCc1c(OCCCCc2nn[nH]n2)ccc(C(C)=O)c1O
inactive: Potency [1] | outcome [2] | outcome [3] | Potency [4] | outcome [5] | Potency [6]

O=C1NS(=O)(=O)c2ccccc21
inactive: Potency [1] | outcome [2] | outcome [3] | Potency [4] | outcome [5] | Potency [6]

O=S(=O)(O)NC1CCCCC1
inactive: Potency [1] | outcome [2] | outcome [3] | Potency [4] | outcome [5] | Potency [6]

O=C1O[C@H]([C@@H](O)CO)C(O)=C1O
inactive: Potency [1] | outcome [2] | outcome [3] | Potency [4] | outcome [5] | Potency [6]

Cc1cccc(Nc2cc(Cl)nc(SCC(=O)O)n2)c1C
inactive: Potency [1] | outcome [2] | outcome [3] | Potency [4] | outcome [5] | Potency [6]

NCCNCCNCCN
inactive: Potency [1] | outcome [2] | outcome [3] | Potency [4] | outcome [5] | Potency [6]

CC1(C)[C@@H]2CC[C@@]1(C)C(=O)C2
inactive: Potency [1] | outcome [2] | outcome [3] | Potency [4] | outcome [5] | Potency [6]
